Screen size: about 310,000 compounds; about 14,000 (4.5%) showed an effect of 50% or more. The effect is printed as a negative number. Only a selection was taken, and strong results are over-represented in it overall.
biological target: human ether-à-go-go-related gene (hERG) potassium channel (human, UniProt Q12809); test: primary screen, population patch clamp on CHO cells stably expressing hERG; higher = less effect of the substance
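Note: peak tail current of the secondary pulse compared with the same well before compound.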

Sequence of human ether-à-go-go-related gene (hERG) potassium channel (Q12809 whole entry, looked up): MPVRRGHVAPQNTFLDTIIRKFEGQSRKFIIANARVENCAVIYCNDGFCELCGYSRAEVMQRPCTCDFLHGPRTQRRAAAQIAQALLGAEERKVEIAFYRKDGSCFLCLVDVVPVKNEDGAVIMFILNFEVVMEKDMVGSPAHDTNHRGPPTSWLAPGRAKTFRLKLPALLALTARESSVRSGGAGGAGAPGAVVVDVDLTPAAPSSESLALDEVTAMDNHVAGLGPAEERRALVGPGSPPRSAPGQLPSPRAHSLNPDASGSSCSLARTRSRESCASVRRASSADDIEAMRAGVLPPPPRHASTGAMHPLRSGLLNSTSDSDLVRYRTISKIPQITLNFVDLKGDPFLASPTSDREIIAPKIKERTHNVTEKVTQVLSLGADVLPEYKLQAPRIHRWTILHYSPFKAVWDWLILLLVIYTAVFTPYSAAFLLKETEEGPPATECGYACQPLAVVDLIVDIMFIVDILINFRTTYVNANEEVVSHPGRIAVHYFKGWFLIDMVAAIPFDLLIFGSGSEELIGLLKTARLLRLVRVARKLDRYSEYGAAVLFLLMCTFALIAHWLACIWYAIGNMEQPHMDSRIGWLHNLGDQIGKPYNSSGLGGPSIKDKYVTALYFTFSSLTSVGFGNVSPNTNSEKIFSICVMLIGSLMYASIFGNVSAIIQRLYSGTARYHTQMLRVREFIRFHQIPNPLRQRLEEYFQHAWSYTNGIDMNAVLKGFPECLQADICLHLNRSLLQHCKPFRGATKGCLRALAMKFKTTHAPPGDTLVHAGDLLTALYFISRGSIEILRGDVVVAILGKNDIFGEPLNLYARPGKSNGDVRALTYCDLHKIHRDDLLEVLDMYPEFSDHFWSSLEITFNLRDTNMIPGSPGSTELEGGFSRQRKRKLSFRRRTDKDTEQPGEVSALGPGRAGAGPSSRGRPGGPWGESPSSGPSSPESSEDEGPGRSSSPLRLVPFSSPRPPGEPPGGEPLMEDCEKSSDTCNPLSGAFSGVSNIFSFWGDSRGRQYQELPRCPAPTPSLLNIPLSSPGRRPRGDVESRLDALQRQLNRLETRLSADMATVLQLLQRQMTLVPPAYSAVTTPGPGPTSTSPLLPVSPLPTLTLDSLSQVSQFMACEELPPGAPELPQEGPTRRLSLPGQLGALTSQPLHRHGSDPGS

Compared with `O=C(CSc1n[nH]c(=O)[nH]c1=O)c1ccc(Cl)cc1Cl`, `O=C(c1cc(=O)c2cc(Cl)ccc2o1)N1CCN(Cc2ccccc2)CC1` is lower in “hERG current change (%, negative = inhibition) at 10uM” value: 16.1% for the first, -70.8% for the second.

Going from `Cn1c(=O)[nH]c(=O)c2c1nc(N1CCOCC1)n2CC(O)COc1ccccc1` (centres unmarked) to `CCOC(=O)Cn1c(=O)c2c(nc(N3CCOCC3)n2C)n(C)c1=O`, the “hERG current change (%, negative = inhibition) at 10uM” value falls from 6.81% to -4.47%.

First: CCOc1ncccc1C(=O)OCC(=O)c1ccccc1Br
Second: CCc1ccc(NC(=O)c2ccccc2Br)cc1
The “hERG current change (%, negative = inhibition) at 10uM” value of the first is higher: 0.975% for the first, -11.2% for the second.

Compared with `CCOc1ccccc1OCCCC(=O)N(CC)CC(=O)Nc1c(F)cccc1F`, `CCOc1ccc(NC(=O)CN(C)C(=O)Cc2ccsc2)cc1OCC` is lower in “hERG current change (%, negative = inhibition) at 10uM” value: -1.78% for the first, -11.2% for the second.

First: CCN1CCN(C(c2ccc(C(F)(F)F)cc2)c2ccc3cccnc3c2O)CC1 (centres unmarked)
Second: COc1ccc(-c2cc(C(F)(F)F)nc(N3CCOCC3)n2)cc1
The “hERG current change (%, negative = inhibition) at 10uM” value of the first is lower: -25.3% for the first, 18.9% for the second.

Compared with `O=S(=O)(Nc1cccc2cn[nH]c12)c1ccc(F)cc1`, `O=C1CC(NS(=O)(=O)c2ccc([N+](=O)[O-])cc2)CN1c1ccc(Cl)cc1` (centres unmarked) is lower in “hERG current change (%, negative = inhibition) at 10uM” value: -5.83% for the first, -66.6% for the second.

Going from `CCOC(=O)c1cc2c(=O)n3ccccc3nc2n(CC(C)C)c1=NC(=O)c1c(-c2c(F)cccc2Cl)noc1C` to `CCOC(=O)c1cc2c(=O)n3cccc(C)c3nc2n(CC(C)C)c1=NC(=O)c1ccco1`, the “hERG current change (%, negative = inhibition) at 10uM” value falls from 5.66% to -69.7%.

Compared with `CCOC(=O)c1cc2c(=O)n3cccc(C)c3nc2n(Cc2ccco2)c1=NC(=O)c1ccccc1`, `CCCCn1c(=NC(=O)c2ccco2)c(C(=O)OCC)cc2c(=O)n3cccc(C)c3nc21` is lower in “hERG current change (%, negative = inhibition) at 10uM” value: -37.2% for the first, -81.6% for the second.

Going from `CCOCCCn1c(=NC(=O)c2ccco2)c(C(=O)OCC)cc2c(=O)n3cccc(C)c3nc21` to `CCOC(=O)c1sc(N(Cc2ccccc2)C(=O)CSc2nnc(C3CC3)n2N)nc1C`, the “hERG current change (%, negative = inhibition) at 10uM” value rises from -74% to -26.7%.

First: Cc1ccc(NC(=O)CSc2nnc(CSc3nc(C)cc(C)n3)n2Cc2ccco2)c(C)c1
Second: CCc1nnc(NC(=O)c2sc3nc4cc(C)ccc4cc3c2N)s1
The “hERG current change (%, negative = inhibition) at 10uM” value of the first is lower: -39.5% for the first, 13% for the second.

First: O=C(Cn1nnc(-c2ccccc2F)n1)Nc1ccc2c(c1)OCCO2
Second: O=C1CC(NS(=O)(=O)c2ccc([N+](=O)[O-])cc2)CN1c1ccc2c(c1)OCCO2 (centres unmarked)
The “hERG current change (%, negative = inhibition) at 10uM” value of the first is higher: 11.3% for the first, -1.64% for the second.

Going from `O=C(COc1ccccc1Cl)Nc1cccc(S(=O)(=O)NC2=NCCCCC2)c1` to `CCN(CC)c1ccc(C(=O)OCC(=O)Nc2cccc(S(=O)(=O)NC3=NCCCCC3)c2)cc1`, the “hERG current change (%, negative = inhibition) at 10uM” value rises from -5.14% to 7.02%.

Going from `CN(C)CCCn1c(SCC(=O)N2c3ccccc3Sc3ccccc32)nc2ccccc2c1=O` to `O=C(c1cc(=O)c2ccccc2o1)N1CCN(c2ccccc2)CC1`, the “hERG current change (%, negative = inhibition) at 10uM” value rises from -39.5% to 1.71%.

Compared with `CC(=O)Nc1ccc(C)cc1`, `CC(=O)Nc1ccc(C(=O)COC(=O)CCc2ccccc2)c(F)c1` is lower in “hERG current change (%, negative = inhibition) at 10uM” value: 12.2% for the first, -2.03% for the second.

Going from `O=C(O)Cn1c(=O)cnc2ccccc21` to `CC(=O)Cc1ccccc1OC(=O)c1ccco1`, the “hERG current change (%, negative = inhibition) at 10uM” value rises from 9.56% to 23.6%.

Compared with `CC(=O)c1c(C)n(C)c2ccc(OC(=O)c3ccc([N+](=O)[O-])cc3)cc12`, `COc1ccc(/C=C(/NC(=O)c2ccc([N+](=O)[O-])cc2)C(=O)NC(C)(C)C)cc1` is lower in “hERG current change (%, negative = inhibition) at 10uM” value: 17.2% for the first, -40.8% for the second.

Compared with `CCOc1cc(-c2nc(C)c(C(C)=O)n2O)ccc1OCC(=O)Nc1ccccc1`, `COc1ccc2cc(-c3cc(C(=O)OCC(=O)NC4CCS(=O)(=O)C4)c4ccccc4n3)ccc2c1` (centres unmarked) is higher in “hERG current change (%, negative = inhibition) at 10uM” value: -0.49% for the first, 16.1% for the second.

Going from `Cc1cccc(-n2ccnc2CN2CCC(CO)(Cc3ccccc3)CC2)c1` to `Cc1cc(C)n(-c2cccc(CN3CCC(CO)(Cc4ccccc4)CC3)c2)n1`, the “hERG current change (%, negative = inhibition) at 10uM” value falls from -50.1% to -58.1%.

First: Cc1cc(C)n(-c2ccc(C(=O)N3CCC(CO)(Cc4ccccc4)CC3)cc2)n1
Second: Cc1cccc(S(=O)(=O)N2CCC(CO)(Cc3ccccc3)CC2)c1
The “hERG current change (%, negative = inhibition) at 10uM” value of the first is higher: 9.21% for the first, -2.74% for the second.

Going from `Cc1[nH]c2c(C)cccc2c1CN1CCC(CO)(Cc2ccccc2)CC1` to `Cc1[nH]c2ccccc2c1CN1CCC(CO)(Cc2ccccc2)CC1`, the “hERG current change (%, negative = inhibition) at 10uM” value rises from -62.2% to -47.6%.

First: Cc1c(CN2CCC(CO)(Cc3ccccc3)CC2)c2ccccc2n1C
Second: Cc1cc(C)c2oc(C(=O)N3CCN(Cc4ccccc4)CC3)cc(=O)c2c1
The “hERG current change (%, negative = inhibition) at 10uM” value of the first is higher: -37.8% for the first, -42.9% for the second.

First: CN(C)C1=NCCN1CC1CCCCCC1
Second: COc1ccc(S(=O)(=O)N2CCCC(C(=O)N3CCCC3)C2)cc1OC (centres unmarked)
The “hERG current change (%, negative = inhibition) at 10uM” value of the first is lower: -3.28% for the first, 4.14% for the second.

Compared with `CCOC(=O)CNC(=O)Cn1cnc2sc(C)c(S(=O)(=O)N3CCOCC3)c2c1=O`, `CCOC(=O)c1ccc(S(=O)(=O)N2CCN(C(=O)c3cc(=O)c4ccccc4o3)CC2)cc1` is lower in “hERG current change (%, negative = inhibition) at 10uM” value: 16.4% for the first, -38.2% for the second.

First: CC(=O)N1CCc2cc(S(=O)(=O)CCC(=O)N3CCN(c4ccccc4)CC3)ccc21
Second: O=C(c1cc2ccccc2o1)N1CCN(c2cccc(Cl)c2)CC1
The “hERG current change (%, negative = inhibition) at 10uM” value of the first is higher: 7.15% for the first, -16.3% for the second.

Compared with `O=S1(=O)N=C(N(Cc2cccs2)c2ccc(O)cc2)c2ccccc21`, `Cc1cccc(C2C3=C(CCCC3=O)N=C3c4ccccc4C(=O)C32)c1` (centres unmarked) is higher in “hERG current change (%, negative = inhibition) at 10uM” value: -39.1% for the first, -0.327% for the second.

Going from `COc1ccc(C(=O)N/C(=C\c2ccc([N+](=O)[O-])cc2)C(=O)NC(CCSC)C(=O)O)cc1` (centres unmarked) to `C=CCNC(=O)/C(=C\c1ccc(OC)cc1)NC(=O)c1ccc([N+](=O)[O-])cc1`, the “hERG current change (%, negative = inhibition) at 10uM” value falls from 9.2% to -77.1%.

First: C=CCNC(=O)/C(=C\c1ccc([N+](=O)[O-])cc1)NC(C)=O
Second: COc1ccc(/C=C(/NC(=O)c2ccc([N+](=O)[O-])cc2)C(=O)NCCCN(C)C)cc1
The “hERG current change (%, negative = inhibition) at 10uM” value of the first is higher: 2.33% for the first, -93.4% for the second.

Going from `COc1ccc(C(=O)N/C(=C\c2cc(OC)c(OC)cc2[N+](=O)[O-])C(=O)NCCO)cc1` to `COc1ccc(CCN(C)C(=O)c2ccc(C)c(S(=O)(=O)N3CCCCC3)c2)cc1OC`, the “hERG current change (%, negative = inhibition) at 10uM” value falls from 17.3% to -20.9%.

First: Nc1ncncc1-c1ccc([N+](=O)[O-])cc1
Second: Cc1cc(NN)nc(Cc2ccccc2)n1
The “hERG current change (%, negative = inhibition) at 10uM” value of the first is lower: -9.28% for the first, 10.2% for the second.

First: CC(=O)N1CCN(C(=O)c2cc(=O)c3ccccc3o2)CC1
Second: O=C(c1cc(=O)c2ccccc2o1)N1CCN(c2cccc(Cl)c2)CC1
The “hERG current change (%, negative = inhibition) at 10uM” value of the first is higher: 26.2% for the first, -56.4% for the second.

First: COc1ccc(N2CCN(C(=O)c3cc(=O)c4cc(C)ccc4o3)CC2)cc1
Second: COc1ccc(N2CCN(C(=O)c3cc(=O)c4cc(Cl)ccc4o3)CC2)cc1
The “hERG current change (%, negative = inhibition) at 10uM” value of the first is higher: -38.1% for the first, -76.3% for the second.

Compared with `CN1CCN(C(=O)c2cc(=O)c3cc(Cl)ccc3o2)CC1`, `COc1ccc(N2CCN(C(=O)c3cc(=O)c4cc(C)c(C)cc4o3)CC2)cc1` is higher in “hERG current change (%, negative = inhibition) at 10uM” value: -28.1% for the first, 0.819% for the second.

First: Cc1ccc(S(=O)(=O)N2CCN(C(=O)c3cc(=O)c4ccccc4o3)CC2)cc1
Second: COc1ccc(CCN(C)C2CCCN(S(=O)(=O)c3ccc(C)cc3)C2)cc1OC (centres unmarked)
The “hERG current change (%, negative = inhibition) at 10uM” value of the first is higher: -55% for the first, -78% for the second.

Going from `COc1ccc(C2=NOC(Cn3c(Cc4ccc(Cl)cc4)nc4c3c(=O)n(C)c(=O)n4C)C2)cc1` (centres unmarked) to `CC(=O)c1ccc(S(=O)(=O)NC2CC(=O)N(c3ccc(Cl)cc3)C2)cc1` (centres unmarked), the “hERG current change (%, negative = inhibition) at 10uM” value falls from -22.1% to -34.8%.

First: CCCCNC(=O)c1ccc(N2CCC3(CC2)OCCO3)c([N+](=O)[O-])c1
Second: COc1cccc(OCCCN2CCCCCC2)c1.O=C(O)C(=O)O
The “hERG current change (%, negative = inhibition) at 10uM” value of the first is higher: -22.2% for the first, -37.8% for the second.

First: c1ccc(Oc2cccc(OCCCCN3CCCC3)c2)cc1
Second: c1ccc(OCCCCN2CCCCC2)cc1
The “hERG current change (%, negative = inhibition) at 10uM” value of the first is lower: -78.3% for the first, 1.35% for the second.

Going from `CCOc1cccc(OCCCCN2CCCCC2)c1` to `Brc1cccc(OCCCCN2CCCCC2)c1.O=C(O)C(=O)O`, the “hERG current change (%, negative = inhibition) at 10uM” value falls from -38.1% to -68.9%.

Compared with `Brc1cccc(OCCN2CCCCC2)c1.O=C(O)C(=O)O`, `Brc1cccc(OCCCN2CCCCCC2)c1.O=C(O)C(=O)O` is lower in “hERG current change (%, negative = inhibition) at 10uM” value: -21.3% for the first, -70% for the second.

Compared with `Brc1cccc(OCCN2CCOCC2)c1.O=C(O)C(=O)O`, `O=C(NCCc1ccccc1)C(=S)N1CCCCC1` is lower in “hERG current change (%, negative = inhibition) at 10uM” value: 19% for the first, 9.48% for the second.

Compared with `Cc1cc(O)c(C(C)C)cc1NC(=O)c1cccc(Cl)c1`, `O=C(CNC(=O)c1cccc(F)c1)OCC(=O)N1CCCc2ccccc21` is higher in “hERG current change (%, negative = inhibition) at 10uM” value: -13.4% for the first, -0.321% for the second.

First: COc1ccc(CCN(C)C2CCCN(S(=O)(=O)C(C)C)C2)cc1OC (centres unmarked)
Second: COc1ccc(CCN(C)C2CCCN(S(C)(=O)=O)C2)cc1OC (centres unmarked)
The “hERG current change (%, negative = inhibition) at 10uM” value of the first is lower: -20.2% for the first, -4.36% for the second.

Compared with `COc1ccc(S(=O)(=O)N2CCCC(N(C)CCc3ccccc3)C2)cc1OC` (centres unmarked), `COc1ccc(CCN(C)C2CCCN(S(=O)(=O)c3ccccc3)C2)cc1OC` (centres unmarked) is lower in “hERG current change (%, negative = inhibition) at 10uM” value: -66.5% for the first, -77.2% for the second.

Compared with `C=CCS(=O)(=O)N1CCCC(N(C)CCc2ccc(OC)c(OC)c2)C1` (centres unmarked), `COc1ccc(CCN(C)C2CCCN(S(=O)(=O)N(C)C)C2)cc1OC` (centres unmarked) is higher in “hERG current change (%, negative = inhibition) at 10uM” value: -16.1% for the first, -8.26% for the second.

Compared with `CN(CCc1ccccc1)C1CCCN(S(=O)(=O)c2cccc(F)c2)C1` (centres unmarked), `COc1ccc(CCN(C)C2CCCN(S(=O)(=O)c3ccccc3F)C2)cc1OC` (centres unmarked) is lower in “hERG current change (%, negative = inhibition) at 10uM” value: -48.1% for the first, -64.3% for the second.

For `C/C=C(\C)CN1CCCC(N(C)CCc2ccc(OC)c(OC)c2)C1` (centres unmarked), the “hERG current change (%, negative = inhibition) at 10uM” value was -27.5%.
